Compounds with a hit are over-represented: about 6.2% of the library has one in this group of screens.
HCMV inh – human cytomegalovirus inhibition. HFF cells, HCMV-luciferase reporter, 72 h; active compounds read low. activity change, negative = inhibition, % at 57.5 µM. 410,000 compounds, 4.5% hits. AID 1259415; in the data active means activity change below about -60%; inconclusive means no clear call, values can overlap the other calls; inactive means above about -39%
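HFF cells seeded 16 h at 37C, treated with compounds, infected with luciferase-reporter HCMV at MOI 1 PFU/cell; luciferase read at 72 h post infection, normalized to buffer-only and Salinomycin controls.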
LASV entry inh – inhibitors of Lassa virus binding or cell entry; Lassa virus pseudotype entry inhibition, cell reporter; Potency, µM (top dose mostly 37.9 µM), inactives show at the highest dose activity change, negative = inhibition, actives largely listed as inhibitors; 300,000 compounds, 1.2% hits; AID 540256; calls by dose curve; tested in HEK293 cells; further: potency means the concentration at half of the fitted maximal effect; nearly all actives have a fitted effect of over 50% in size
FMDV antiviral – foot and mouth disease virus antiviral activity. 410,000 compounds, 1.2% hits. FMDV antiviral cell-based qHTS. AID 1159524. Potency, µM (doses to about 57.9 µM), for the others: top-dose activity change, negative = inhibition, usual class: inhibitors; calls by dose curve; tested in HEK293T cells; further: read-out not given here; potency means the concentration at half of the fitted maximal effect; nearly all actives have a fitted effect of over 45% in size
Marburg entry inh – blocks Marburg virus binding to or entry into cells; 300,000 compounds, 1.8% hits; Marburg virus pseudotyped entry inhibition, cell reporter; Potency, µM (titrated, usually from 37.8 µM), inactives show at the top dose activity change, negative = inhibition, most hits filed as inhibitors; calls by dose curve; tested in HEK293 cells; further: potency means the concentration at half of the fitted maximal effect
Active calls of the source: *; ? = inconclusive; . = no result given; ! = not confirmed by another sample; [ ] = dose if it differs, or a comment. On the % scale 0 is the no-effect control and ±100 the full control effect.

SMILES	HCMV inh	LASV entry inh	FMDV antiviral	Marburg entry inh
CCCCCCc1cc2cc(-c3nnc(-c4ccccc4OC)o3)c(=O)oc2cc1O	-74*	?	?	?
Cc1[nH]c2ccccc2c1CCNC(=O)c1ccc2c(c1[N+](=O)[O-])C(=O)c1ccccc1C2=O	-75*	?	-18%	?
COc1cccc(OCc2cc(C(=O)N(Cc3nccn3C)C(C)C)no2)c1	-27	.	-19%	.
Cc1ccc(S(=O)(=O)N[C@H](C(=O)OCC(=O)NC(=O)NCc2ccco2)C(C)C)cc1	19	?	?	9%[46.1 µM]
NNC(=O)c1cncc(Br)c1	1	0%	-15%	-2%
CN(C)CCOc1ccc2c(c1)C(=O)C(=Cc1ncc([N+](=O)[O-])n1C)C2	-98*	.	-5%	.
CCCn1c(O)c(N=NC(=O)c2ccco2)c2ccccc21	-1	?	-20%	?
N#Cc1c(Cl)nc2c(c1C#N)CCCC2	-75*	9%	-23%	16%
CN(C)CCCCOc1ccccc1-c1ccccc1	9	?	10%	13µM*
COc1cc2[nH]c(=O)n(CCC(=O)N3CCc4ccccc4C3)c(=O)c2cc1OC	5	-3%	-7%	-5%
CCc1nn(CCCC(=O)N(C)Cc2ccccc2)c(=O)c2cc3occc3n12	-33	-1%[46.1 µM]	8%	-12%[46.1 µM]
CCCCc1n[nH]c2c1C(=O)CC(C)(C)C2	-85*	13%	-6%	15%[46.1 µM]
CC1CCCCN1CCNC(=O)c1ccc2c(c1)N(Cc1cccc(Cl)c1)C(=O)c1ccccc1S2=O (stereo not drawn)	-35	?	0%	?
Cc1ccnc(N/N=C/c2ccccc2)n1	37	?	-4%	?
Cc1ccccc1Nc1sc(C(=O)c2ccccc2)c(N)c1C(=O)NCc1ccc(Cl)cc1	?	-21%[46.1 µM]	?	.
Cn1c(NC(=O)c2cccc(Cn3cc(Cl)cn3)c2)nc2ccccc21	29	?	19%	-7%
COc1ccc(OC)c2[nH]c(=O)c(CCNS(=O)(=O)c3ccccc3)cc12	-7	1%	-23%	0%
Cc1cc(N2CCCCC2)nc2ccc(NC(=O)c3cccc(F)c3)cc12	-80*	?	-10%	?
Cc1nc2sccn2c1-c1csc(NCc2ccccc2)n1	-72*	-29%	.	?
N#C/C(=C\c1ccccn1)c1ccccn1	-74*	?	10%	?
COC(=O)c1cc(NC(=O)Cn2nc(C)n3cccc3c2=O)cc(C(=O)OC)c1	-34	?	0%	?
COc1ccc(/C=C/C(=O)O)cc1S(=O)(=O)NCc1ccco1	11	0%[46.1 µM]	0%	4%[46.1 µM]
COc1ccc(N2CCN(C(=O)Cc3coc4cc(C)ccc34)CC2)cc1	-6	-22%	-9%	1%[14.2 µM]
Cc1ccc2[nH]c(C(=O)NCc3nc(-c4cccc(NC(=O)c5cc(C)oc5C)c4)oc3C)cc2c1	.	.	2%	.
CC[n+]1c(C)sc2c3ccsc3ccc21	-16	?	3%	-2%
SMILES	HCMV inh	LASV entry inh	FMDV antiviral	Marburg entry inh
COc1cccc(/C=N/NC(=O)c2c(C)nc3ccc(Br)cn23)c1O	.	5.2µM*	-22%	1.8µM*
O=C(NCc1c(-n2cccc2)sc2c1CCCC2)Nc1cccc(C(F)(F)F)c1	-73*	23%[46.1 µM]	?	19%[46.1 µM]
c1ccc(CSc2nnc(-c3ccncc3)o2)cc1	-73*	16%	0%	?
Cc1cc(NC(=O)CSc2nnc(-c3ccccc3)c(-c3ccccc3)n2)no1	-62*	?	?	?
COc1ccc(Cn2c(-c3ccc(OC)cc3)nc3ccccc32)cc1	-5	3%	-9%	17%
COc1cc(C)c(NC(=S)Nc2ccc(C)c(Cl)c2)cc1OC	-14	-17%	-25%	-24%
CCN(CC)C(=O)c1cccc(-c2csc(C(C)(O)c3cccc(OC)c3)n2)c1 (stereo not drawn)	-78*	.	35µM*	.
Cc1ccc(C(=O)Nc2nc(-c3nnn(-c4cccc(C(F)(F)F)c4)c3C)ns2)cc1	8	12%[46.1 µM]	-21%	.
O=C(Nc1nc2ccccc2[nH]1)c1ccccc1OC(F)F	80	?	-39%	?
O=C(CSC1c2ccccc2-c2ccccc21)N/N=C/c1ccccc1O	-96*	12µM*	?	8.2µM*
CCc1cccc2c1Sc1ccccc1CC2N1CCNCC1 (stereo not drawn)	-98*	.	?	.
Cc1cc2c(cc1C)N(C(=O)CCl)CCN2C(=O)CCl	10	?	8.9µM*	?
CC1=CN2C(=N)/C(=C/c3ccco3)C(=O)N=C2S1	67	?	-71%	?
Cn1c(SCC(=O)N2CCCCCC2)nc2c([nH]c3ccccc32)c1=O	37	1%	-1%	-17%
CCN(CC)CCn1c(=N)n(CC(=O)c2ccc(Br)s2)c2ccccc21	-97*	?	-25%	7.1µM*
COc1ccc(C(=O)NC2CCCCCC2)cc1S(=O)(=O)N1CCCC1	-63*	20%	47%	27%[46.1 µM]
O=S(=O)(NCCc1csc2nc(-c3ccccc3)nn12)c1ccc(Oc2ccccc2)cc1	-67*	?	-9%	.
COc1ccncc1-c1csc(C(O)c2ccccc2)n1 (stereo not drawn)	-69*	.	-16%	.
CC(=O)c1ccc(N2CCN(C(=O)COc3ccc4ccccc4c3)CC2)cc1	-62*	.	-12%	.
CCOc1ncccc1C(=O)N1CCN(c2cccc(C)c2C)CC1	-96*	?	?	?
COc1cccc(/C=N/Nc2ccccc2C(=O)O)c1O	-80*	.	8%	.
CN1[C@@H]2CC[C@H]1CC(OC(c1ccccc1)c1ccccc1)C2 (stereo partly drawn)	.	.	0%	5µM*
COC(=O)N/N=C/c1sc(N2CCCCC2)nc1-c1cccs1	-68*	-13%	0%	1%
COc1ccc2c3c(cccc13)C(=O)N(O)C2=O	-60*	-23%	-12%	-30%
CCOC(=O)N1CCN(c2ccc(S(=O)(=O)N3CCOCC3)cn2)CC1	-15	0%	-6%	?
COc1cc(NC(=O)c2cccc3c2C(=O)N(C2CCCCC2)C3)cc(OC)c1OC	-91*	?	?	?
Cc1c(CC(=O)NCCCC(=O)O)c(=O)oc2cc3oc4c(c3cc12)CCCC4	-66*	-6%	16%	-2%
CC(C(=O)NC1CCCC1)n1c(-c2ccncc2)nc2ccccc21 (stereo not drawn)	17	.	-13%	.

Compound activity from PubChem BioAssay.
